Measurements reported in PubChem BioAssay (NCI).
About 83,000 compounds went through this panel and 20% of them were active in at least one assay; those are over-represented in the sample as a whole.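 The endpoint reported here, percent growth, reads 100 for growth as untreated, 0 for no net growth and -100 for all cells dead.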 Unmarked numbers belong to inactive results. The source made the active and inactive calls. Rule for the calls: active = growth percent below 10; inactive = the rest.

System: HCT-15 colon
Experiment: NCI-60 one-dose screen, 48 h (100 = growth as untreated, 0 = no growth, -100 = all killed)
Conditions: 10 µM unless noted

SMILES	growth
CC(C)c1ccc(NC(=O)Nc2ccc(NC(=O)c3ccccc3N)cc2)cc1	50.7%
O=C(/C=C/c1cccc(Cl)c1)c1cccc(OCCCCOc2cccc(C(=O)/C=C/c3cccc(Cl)c3)c2)c1	83.6%
CC(C)c1ccc(C(=O)Nc2sc3cc(O)ccc3c2C#N)cc1	18.9%
COC(=O)/C(CCC=C(C)C)=C1\[C@@H](OC(C)=O)C[C@@]2(C)[C@H]1CC(=O)[C@H]1[C@@]3(C)CCC(N4CCCC4)[C@@H](C)[C@@H]3CC[C@@]12C (some centres undefined)	73.4%
C/C(=C(\c1ccc(OCCN2CCCCCC2)cc1)c1ccc(OC(=O)Cc2ccccc2)cc1)c1ccc(Cl)cc1	-15.5% (active)
O=C(Cn1nnc2ccccc21)N/N=C/c1ccccc1F	106%
CCN(CC)CCOc1nc2c3ccc(Cl)cc3nn2c2ccccc12	4.7% (active)
COc1ccc(NC(=O)c2ccc(C(=O)Nc3ccc(OC)cc3OC)cc2)c(OC)c1	81.4%
NC(=O)OCCn1cc(-c2nc(-c3c[nH]c4ncccc34)cs2)c2ccccc21	28%
CCOC(=O)c1c(-c2ccc(Cl)cc2)c(C#N)c2c(C#N)c(N)nn2c1N	47.2%
CCOC(=O)c1c(C)nc2ccccc2c1/C=C/c1ccc(OC)cc1	66%
O=C(/C=C/C12c3ccccc3C(c3ccccc31)C1C(=O)NC(=O)C12)c1ccccn1 (centres undefined)	-1.54% (active)
Cn1c(/C=C/[N+](=O)[O-])cc2ccccc21	-56.7% (active)
COc1ccc(C2=Nc3c/c(=C\c4c(O)[nH]c5cc(Cl)ccc45)ccc3=N2)cc1	55.8%
O=C1/C(=C/c2ccc(C(F)(F)F)cc2)COc2ccc(O)c(O)c21	-6.49% (active)
O=C(O)c1cccc(N/C=C/C(=O)c2cc3cc(Br)ccc3oc2=O)c1	93.2%
COc1cc(-c2nc(SCCC(C)C)nc(N3CCOCC3)c2C#N)cc(OC)c1OC	68.3%
C/C(C=O)=C\c1ccc2c(c1)OCO2	108%
COc1cc(C(=O)c2c(-c3ccccc3)oc3c(OC)cccc23)cc(OC)c1O	13.5%
Cc1c2cnccc2c(C)c2c1c1cc(C3OCCCO3)ccc1n2C	1.16% (active)

SMILES	growth
Cc1cc2oc(=O)cc(CP(=O)(O)O)c2cc1O	96%
Cc1cc2nc3c4ccccc4n(CCN(C)C)c3nc2cc1C	-3.11% (active)
COc1cc2c(cc1O)[C@@]1(C)[C@H](c3ccccc3Br)OC(=O)N1CC2	94.9%
C[Se]C(=O)CC1=C2C=C(F)C=CC2/C(=C\c2ccc(S(C)=O)cc2)C1C (centres undefined)	15%
CCCCCCNc1nc(NCCCCCC)c2[nH]c(NCCCCCC)nc2n1	88.1%
CCN(CC)CCN(CCN(CC)CC)c1ccccc1	104%
O=C(CSc1nc2ccc([N+](=O)[O-])cc2[nH]1)Nc1ccc(Br)cc1	56.1%
COc1ccc(/C(C)=C(\c2ccc(Cl)cc2)c2ccc(OCCN3CCCC3)cc2)cc1	7.96% (active)
COc1cc2c(c(OC)c1OC)C(=O)N[C@@H]1[C@@H](O)[C@@H](O)[C@H](O)C[C@@H]21	104%
O=C1NC(=O)c2c1c1c3ccccc3[nH]c1c1oc3cc(Br)ccc3c21	70.4%
CC(C)CCSc1nc(Nc2ccccc2)c(C#N)c(-c2ccccc2)n1	55.3%
O=C(/C=C/c1ccccc1)Nc1ncc(Cc2ccccc2)s1	14.2%
C#CCn1cnc2c(Nc3cccc(NC(=O)CCl)c3)ncnc21	23.4%
C/C(=N\Nc1nc(C)cs1)c1cc2ccccc2o1	98.8%
CC(=O)N(Cc1ccccc1)c1nc2ccc(O)c(CN(C)C)c2s1	97.8%
Nc1c(C(=O)Nc2ccccn2)sc2nc3c(cc12)C(O)CCC3 (centres undefined)	23.1%
N#C/C(=C\c1ccc(Br)cc1)c1cc2ccccc2[nH]1	94%
COc1ccc(-c2ccc(-c3ccc(C(=N)N)cn3)s2)cc1	19.9%
C=CCn1c(SCC(=O)Nc2ccc(C(=O)/C=C/c3ccc(OC)cc3)cc2)nnc1-c1ccccc1	83.4%
Fc1ccc(COc2ccc(Nc3ncnc4sc5c(c34)CCCC5)cc2)cc1	92.6%

System: SNB-75 CNS
Experiment: as above
Conditions: 10 µM unless noted

SMILES	growth
CC(C)c1ccc(NC(=O)Nc2ccc(NC(=O)c3ccccc3N)cc2)cc1	26.3%
O=C(/C=C/c1cccc(Cl)c1)c1cccc(OCCCCOc2cccc(C(=O)/C=C/c3cccc(Cl)c3)c2)c1	77.8%
COC(=O)/C(CCC=C(C)C)=C1\[C@@H](OC(C)=O)C[C@@]2(C)[C@H]1CC(=O)[C@H]1[C@@]3(C)CCC(N4CCCC4)[C@@H](C)[C@@H]3CC[C@@]12C (some centres undefined)	99.2%
C/C(=C(\c1ccc(OCCN2CCCCCC2)cc1)c1ccc(OC(=O)Cc2ccccc2)cc1)c1ccc(Cl)cc1	39.7%
O=C(Cn1nnc2ccccc21)N/N=C/c1ccccc1F	95.2%
CCN(CC)CCOc1nc2c3ccc(Cl)cc3nn2c2ccccc12	33.5%
COc1ccc(NC(=O)c2ccc(C(=O)Nc3ccc(OC)cc3OC)cc2)c(OC)c1	-39.3% (active)
NC(=O)OCCn1cc(-c2nc(-c3c[nH]c4ncccc34)cs2)c2ccccc21	10.6%
CCOC(=O)c1c(-c2ccc(Cl)cc2)c(C#N)c2c(C#N)c(N)nn2c1N	79.8%
CCOC(=O)c1c(C)nc2ccccc2c1/C=C/c1ccc(OC)cc1	76.2%
O=C(/C=C/C12c3ccccc3C(c3ccccc31)C1C(=O)NC(=O)C12)c1ccccn1 (centres undefined)	26.5%
Cn1c(/C=C/[N+](=O)[O-])cc2ccccc21	44.3%
COc1ccc(C2=Nc3c/c(=C\c4c(O)[nH]c5cc(Cl)ccc45)ccc3=N2)cc1	41.6%
O=C1/C(=C/c2ccc(C(F)(F)F)cc2)COc2ccc(O)c(O)c21	33.4%
O=C(O)c1cccc(N/C=C/C(=O)c2cc3cc(Br)ccc3oc2=O)c1	83.7%
COc1cc(-c2nc(SCCC(C)C)nc(N3CCOCC3)c2C#N)cc(OC)c1OC	53.4%
C/C(C=O)=C\c1ccc2c(c1)OCO2	102%
COc1cc(C(=O)c2c(-c3ccccc3)oc3c(OC)cccc23)cc(OC)c1O	22.2%
Cc1c2cnccc2c(C)c2c1c1cc(C3OCCCO3)ccc1n2C	-23% (active)
Cc1cc2oc(=O)cc(CP(=O)(O)O)c2cc1O	75.3%

SMILES	growth
Cc1cc2nc3c4ccccc4n(CCN(C)C)c3nc2cc1C	4.8% (active)
COc1cc2c(cc1O)[C@@]1(C)[C@H](c3ccccc3Br)OC(=O)N1CC2	102%
C[Se]C(=O)CC1=C2C=C(F)C=CC2/C(=C\c2ccc(S(C)=O)cc2)C1C (centres undefined)	-25.5% (active)
CCCCCCNc1nc(NCCCCCC)c2[nH]c(NCCCCCC)nc2n1	-8.09% (active)
CCN(CC)CCN(CCN(CC)CC)c1ccccc1	79.1%
O=C(CSc1nc2ccc([N+](=O)[O-])cc2[nH]1)Nc1ccc(Br)cc1	61.6%
COc1ccc(/C(C)=C(\c2ccc(Cl)cc2)c2ccc(OCCN3CCCC3)cc2)cc1	91.4%
COc1cc2c(c(OC)c1OC)C(=O)N[C@@H]1[C@@H](O)[C@@H](O)[C@H](O)C[C@@H]21	102%
O=C1NC(=O)c2c1c1c3ccccc3[nH]c1c1oc3cc(Br)ccc3c21	31.4%
CC(C)CCSc1nc(Nc2ccccc2)c(C#N)c(-c2ccccc2)n1	-10.1% (active)
O=C(/C=C/c1ccccc1)Nc1ncc(Cc2ccccc2)s1	-2.19% (active)
C#CCn1cnc2c(Nc3cccc(NC(=O)CCl)c3)ncnc21	33.2%
C/C(=N\Nc1nc(C)cs1)c1cc2ccccc2o1	119%
CC(=O)N(Cc1ccccc1)c1nc2ccc(O)c(CN(C)C)c2s1	79.2%
Nc1c(C(=O)Nc2ccccn2)sc2nc3c(cc12)C(O)CCC3 (centres undefined)	12.7%
N#C/C(=C\c1ccc(Br)cc1)c1cc2ccccc2[nH]1	104%
COc1ccc(-c2ccc(-c3ccc(C(=N)N)cn3)s2)cc1	105%
C=CCn1c(SCC(=O)Nc2ccc(C(=O)/C=C/c3ccc(OC)cc3)cc2)nnc1-c1ccccc1	70.6%
Fc1ccc(COc2ccc(Nc3ncnc4sc5c(c34)CCCC5)cc2)cc1	113%
